PubChem BioAssay AID1259343 (VanderVen Lab, College of Veterinary Medicine, Cornell …, 2017)
Screen size: about 6,200 compounds; about 2,900 (47%) were called active. So high a share suggests a set chosen from earlier hits. Some of the results follow. A number with no mark means an inactive call. Cut-off read from the data, not from the text of the source: active = inhibition above about 50%; inactive = the rest.

test: Mycobacterium tuberculosis growth inhibition, primary screen (AID 1259343); conditions: inhibition: at 10 µM, stronger effect = higher value; outcome: 10 uM

SMILES | inhibition
O=C(O)c1ccccc1-c1c2cc(Br)c(=O)cc-2oc2[c]([Hg])c(O)c(Br)cc12 | 66.5% (active)
C=CCn1c(SCCCC)nc(O)cc1=O | 33.7%
COC(=O)CSCCOc1ccc(OCCSCC(=O)OC)cc1 | 88.5% (active)
c1ccc(CNc2nc(-c3ccccc3)nc3ccccc23)cc1 | -8.46%
CNC(=O)COc1ccc(/C=C/c2ccccc2)cc1 | 51.1% (active)
Fc1ccc(Cn2nnc3c(SCc4ccccc4)ncnc32)cc1 | 93.4% (active)
CC(=O)NC1CCN(Cc2nc(-c3cccc(Oc4ccccc4)c3)oc2C)C1 (configuration not stated) | 24.9%
CC(C)(C)c1cc2nc(C(=O)O)cc(-c3ccc(Cl)cc3)n2n1 | 83.5% (active)
COC(=O)C(C)Sc1nc2sc3c(c2c(=O)n1Cc1ccccc1)CCC3 (configuration not stated) | 83.9% (active)
CC(C)c1ccc(C(C)NC(=O)c2cccn2C)cc1 (configuration not stated) | 79% (active)
Clc1ccccc1Cc1noc(CN2CCN(Cc3ccccc3)CC2)n1 | 51.2% (active)
Cc1ccc(C(=O)Nc2cc(C)nn2-c2nc(C)cc(=O)[nH]2)cc1 | 101% (active)
O=C(CN1CCCC1=O)Nc1ccc(C23CC4CC(CC(C4)C2)C3)cc1 | 81.6% (active)
COc1cc(NC(=O)c2ccc3c(c2)NC(=O)C(C)S3)cc(OC)c1 (configuration not stated) | 31.5%
c1cc2c(s1)CCN(Cc1nc(-c3ccc4c(c3)OCO4)no1)C2 | 22.1%
NC(=O)c1csc(CNc2ccc(F)cc2)c1 | 68.7% (active)
CCc1cc(=O)[nH]c(-n2nc(C)cc2NC(=O)C(C)(C)Oc2ccc(Cl)cc2)n1 | -31%
O=C(Cc1ccsc1)NCC12CC3CC(CC(C3)C1)C2 | 75.4% (active)
CC(C)(C)N=C1NN=C(c2ccc3ccccc3c2)CS1 | 9.77%
NC(c1csc(Nc2nncc3ccccc23)n1)C1CCCCC1 (configuration not stated) | 97.4% (active)
CC(C)NC(=O)NC(=O)COC(=O)C1CC1 | 23.7%

SMILES | inhibition
S=C(NCCc1ccccc1)NC1CCSc2ccccc21 (configuration not stated) | 31.4%
Clc1ccc(C=NOCc2nnc(-c3ccccc3Br)o2)cc1Cl | 50.2% (active)
C(=Nc1ccc(C23CC4CC(CC(C4)C2)C3)cc1)c1ccncc1 | -6.32%
CCCCN(CCCC)c1nc(OC)nc(-n2nnc(C(C)=O)c2C)n1 | 15%
CC(C)(C)C1CCN(c2ncnc(Oc3ccc(F)cc3)c2N)CC1 | 25.6%
O=C(c1ccc2c(c1)OCCO2)N1CCOC(CCc2ccccc2)C1 (configuration not stated) | 39.8%
COc1ccc(C2C=C(c3ccc(Cl)cc3)Nc3nnnn32)cc1 (configuration not stated) | 7.81%
CC(C)c1nc(CNc2nccc(CCC(F)(F)F)n2)cs1 | 94.8% (active)
C1=CCC(c2nc(Cc3cccnc3)no2)CC1 (configuration not stated) | -4.1%
CC(=O)O[C@H]1CC[C@@]2(C)C(=CC[C@@H]3[C@H]2CC[C@]2(C)C(c4cccnc4)=CC[C@@H]32)C1 | 27.2%
Fc1ccc(-c2nc3c(NCc4ccccc4)nccc3[nH]2)cc1F | 35.1%
COc1ccc(CC(=O)Nc2cc(C)nn2-c2nc(C)cc(=O)[nH]2)cc1OC | 99% (active)
CCc1cc(=O)[nH]c(-n2nc(C)cc2NC(=O)c2ccccc2)n1 | 102% (active)
CN=c1scc(-c2cccc(Br)c2)n1N=Cc1cccc(O)c1O | 17.2%
N#Cc1cccc(S(=O)(=O)Oc2ccc(F)c(F)c2)c1 | 100% (active)
Cc1c(Cl)ccc2sc(N3CCNCC3)nc12 | 90.2% (active)
CCCCCOc1cc(C)ccc1S(=O)(=O)N1CCCC1 | 41.6%
CC(C)c1cc(=O)[nH]c(-n2nc(-c3cccs3)cc2NC(=O)c2cc3ccccc3o2)n1 | 100% (active)
CCc1c(C)sc2[nH]c(=S)n(C)c(=O)c12 | 24.5%
CC(C)COc1ccc(NC(=O)C2CC2c2cnn(C)c2)cc1Cl (configuration not stated) | -6.2%
O=c1cc(CSc2nc3ncc(Cl)cc3[nH]2)nc2ccc(Br)cn12 | 101% (active)

SMILES | inhibition
O=C(NNC(=O)C1C2C=CC(C2)C1C(=O)O)c1ccc(OC2CCCC2)cc1 (configuration not stated) | 97.7% (active)
O=C(OC1CCc2[nH]c3ncccc3c2C1)c1ccccc1 (configuration not stated) | -5.27%
COCC(=O)Nc1ccc(Oc2cccc(C)c2)cc1 | 76.6% (active)
COC(=O)CC1CC(=O)C2C(=O)c3c(OC)ccc(Br)c3C2C1 (configuration not stated) | 28.1%
CN(C)c1ccc(-c2nc(-c3cc4c5c(c3)CC(=O)N5CCC4)cs2)cc1 | -34.5%
Cc1ccc(-n2cc(-c3ccccc3)c3c(NCCCO)ncnc32)cc1 | 24.3%
O=c1c(NCCc2ccccc2)nccn1-c1ccccc1 | 23.1%
Cc1cc(NC(=O)c2ccc(CN3C(=O)CC4(CCCC4)C3=O)cc2)ccc1Cl | -6.77%
O=C(c1cc(COc2cccc(C(F)(F)F)c2)on1)N1CCC(c2ccncc2)CC1 | 64.9% (active)
O=C(NCCOc1ccc(C(F)(F)F)cc1)C1CSc2ccccc2O1 (configuration not stated) | 77.1% (active)
O=c1[nH]c2cc(Cl)c(Br)cc2o1 | 81.6% (active)
N#CC(Cc1ccccc1)NC(=O)/C=C/c1ccccc1Br (configuration not stated) | 88.1% (active)
CCCc1nc(C(=O)Nc2ccc(NC(=O)CC)c(Cl)c2)cs1 | 54% (active)
O=C(NS(=O)(=O)c1cncc(Br)c1)c1ccc(OC(F)(F)F)cc1 | 18.9%
Clc1ccc(-c2nc(-c3ccccn3)no2)cc1 | 79.7% (active)
O=C(CC1CCCO1)NCc1cccc(OCc2ccccc2)c1 (configuration not stated) | 39.5%
CCOC(=O)C(C)Sc1ncnc2c1nnn2Cc1ccc(F)cc1 (configuration not stated) | 64.3% (active)
CN(C)Cc1ccc2ccc3cccc4ccc1c2c34 | 90.5% (active)
Cc1nc(-n2nc(-c3cccs3)cc2NC(=O)c2ccccc2F)[nH]c(=O)c1C | 83.2% (active)
N#CC(=Cc1ccc([N+](=O)[O-])o1)C(=O)NCc1ccco1 | 49.5%
